Inconclusive results are not listed. Calls of active or inactive are those of the source. How the source made its calls, unless noted: active means hit-call score of the fitted dose curve at least 0.9, where 1 is the maximum; inconclusive means response in the unintended direction; inactive means score below 0.9.

Read-out in test [1]: ABC Transporter (ABCB1), ABCB1 (gene 5243)
Briefly: CLD_ABCB1_6hr: CellzDirect (CLD) Gene Expression Assay for ABC Transporter (ABCB1) at 6 hours (AID 2283659).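 Further: hits raise ABCB1 transcript above the DMSO vehicle baseline.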 The gist of the method:
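ABCB1 transcript measured by quantitative nuclease protection assay, chemiluminescent read-out, 6 h after dosing human hepatocyte cultures (0.2% DMSO vehicle, daily redosing). Activity fitted as increase over DMSO baseline; cytotoxicity flagged by phase-contrast morphology.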

Read-out in test [2]: Broad substrate specificity ATP-binding cassette transporter ABCG2 (Homo sapiens) (UniProt Q9UNQ0)
Description: CLD_ABCG2_6hr: CellzDirect (CLD) Gene Expression Assay for ABC Transporter (ABCG2) at 6 hours (AID 2283660). The gist of the method: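 ABCG2 mRNA induction measured by qNPA chemiluminescence in human primary hepatocyte cultures, 6 h post-dose. Chemicals tested at several concentrations against a 0.2% DMSO vehicle; positive-direction fit relative to DMSO.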

Read-out in test [3]: xenobiotic metabolism (CYP1A1), CYP1A1 (gene 1543)
Description: CLD_CYP1A1_6hr: CellzDirect (CLD) Gene Expression Assay for xenobiotic metabolism (CYP1A1) at 6 hours (AID 2283661).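 On AC50: potency for transcript induction above DMSO vehicle baseline.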 The gist of the method:
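Read-out 6 h post-dose: qNPA chemiluminescent quantitation of transcript induction against 0.2% DMSO. Cells were cultured primary human hepatocytes from two separate donor preparations; phase-contrast morphology annotated apparent cytotoxicity.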

Test [4] in a line: Tanguay_ZF_120hpf_TR_legacy: (Legacy) Oregon State University Tanguay Lab 120 Hour Post-fertilization zebrafish Assay for Touch Response (AID 2283667). An outline of the steps: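 Binary touch-response endpoint in larvae at 120 hpf after static waterborne exposure from embryo stage (28°C, 0.64% DMSO vehicle, 5 uM trimethyltin chloride as positive control); embryos dead at 24 or 120 hpf excluded; fitted as gain versus DMSO.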

Read-out in test [5]: sulfotransferase (SULT2A), SULT2A1 (gene 6822)
Description: CLD_SULT2A_6hr: CellzDirect (CLD) Gene Expression Assay for sulfotransferase (SULT2A) at 6 hours (AID 2283669).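 Further: hits raise transcript level above the DMSO vehicle baseline.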 The gist of the method: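 Measured 6 h after dosing, SULT2A1 mRNA in human hepatocyte lysates was quantified by S1 nuclease protection with chemiluminescent detection. Increases fitted against 0.2% DMSO vehicle baseline; phase-contrast cytotoxicity recorded yes/no.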

Read-out in test [6]: glucuronosyltransferase (UGT1A1), UGT1A1 (gene 54658)
Briefly: CLD_UGT1A1_6hr: CellzDirect (CLD) Gene Expression Assay for glucuronosyltransferase (UGT1A1) at 6 hours (AID 2283672). An outline of the steps: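 UGT1A1 mRNA induction, read by quantitative nuclease protection assay, 6 h after dosing primary human hepatocytes (two donors, 0.2% DMSO vehicle). Gain of signal fitted relative to vehicle.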

Test [7] can be described thus: CCTE_Padilla_ZF_144hpf_TERATOSCORE: (Legacy) CCTE's 144 Hour Post-fertilization zebrafish Assay Teratoscore, Padilla Lab (AID 2283679; active means hit-call score of the fitted dose curve at least 0.9, where 1 is the maximum; inactive means score below 0.9;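 on AC50: zebrafish embryos with chorions exposed by immersion from 6-8 hpf to 5 dpf with daily renewal; teratogenicity score from eye scoring of death hatching and malformations at 144 hpf; higher score means more developmental defects relative to DMSO baseline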). The gist of the method: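 Larvae scored by eye at 144 hpf for death, hatching and malformations after a day in clean Hanks'. Before that, daily-renewed exposure at 80 uM (0.4% DMSO, 26C) from roughly 6-8 hpf through 5 dpf, 4 embryos per chemical.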

Read-out in test [8]: Glyceraldehyde-3-phosphate dehydrogenase (Homo sapiens) (UniProt P04406)
Briefly: CLD_GAPDH_6hr: CellzDirect (CLD) Gene Expression Assay for Baseline Control (Glyceraldehyde 3-phosphate dehydrogenase) at 6 hours (AID 2283681).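 Further: active means increased signal relative to DMSO vehicle.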 An outline of the steps:
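GAPDH baseline-control readout from qNPA (S1 nuclease digestion, probe hybridization, chemiluminescence) in lysates of cultured human hepatocytes harvested 6 h post-dosing. Chemicals tested at multiple concentrations versus 0.2% DMSO vehicle; microscopy-based cytotoxicity flagged yes/no.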

Read-out in test [9]: HMG-CoA synthase (HMGCS2), HMGCS2 (gene 3158)
Briefly: CLD_HMGCS2_6hr: CellzDirect (CLD) Gene Expression Assay for HMG-CoA synthase (HMGCS2) at 6 hours (AID 2283682).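 Further: actives raise HMGCS2 transcript above the 0.2% DMSO vehicle baseline.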 An outline of the steps: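 HMGCS2 transcript induction read by quantitative nuclease protection with chemiluminescence, 6 h after dosing of primary human hepatocytes. Baseline was 0.2% DMSO vehicle; phase-contrast morphology gave a yes/no cytotoxicity annotation.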

Read-out in test [10]: xenobiotic metabolism (CYP1A1), CYP1A1 (gene 1543)
Description: CLD_CYP1A1_24hr: CellzDirect (CLD) Gene Expression Assay for xenobiotic metabolism (CYP1A1) at 24 hours (AID 2283673).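 Further: CYP1A1 mRNA level by quantitative nuclease protection with chemiluminescence.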 The gist of the method: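 Transcript levels were read at 24 h by qNPA chemiluminescence in human liver primary cells. Cells got daily fresh dosing at multiple concentrations (vehicle 0.2% DMSO). Induction fitted upward against DMSO; phase-contrast cytotoxicity annotated.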

Read-out in test [11]: solute carrier (SLC10A1), SLC10A1 (gene 6554)
Briefly: LTEA_HepaRG_SLC10A1: Life Technologies and Expression Analysis (LTEA) Assay for solute carrier (SLC10A1) using HepaRG (AID 2283657; active means hit-call score of the fitted dose curve at least 0.9, where 1 is the maximum; inactive means score below 0.9). The note with it: mRNA level, 48 h; actives raise or lower the signal. An outline of the steps:
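SLC10A1 transcript measured by TaqMan qRT-PCR, housekeeping-normalised, after 48 h chemical treatment of human HepaRG cells. Eight concentrations (half-log, max 100 uM, 0.5% DMSO vehicle) in duplicate; fitted bidirectionally against DMSO baseline.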

Read-out in test [12]: matrix metalloproteinase-1 (MMP1), MMP1 (gene 4312)
Briefly: LTEA_HepaRG_MMP1: Life Technologies and Expression Analysis (LTEA) Assay for matrix metalloproteinase-1 (MMP1) using HepaRG (AID 2283658; active means hit-call score of the fitted dose curve at least 0.9, where 1 is the maximum; inactive means score below 0.9). The note with it: mRNA level, 48 h; actives raise or lower the signal. An outline of the steps: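 Differentiated human HepaRG cells, 48 h post-plating in serum-free induction medium, were exposed 48 h to eight half-log concentrations topping at 100 uM in 0.5% DMSO, duplicate. MMP1 mRNA measured by Fluidigm TaqMan qRT-PCR, normalized to ACTB, GAPDH, POLR2A; bidirectional fits versus DMSO.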

Read-out in test [13]: Cytochrome P450 (CYP24A1_1), CYP24A1 (gene 1591)
Description: LTEA_HepaRG_CYP24A1_1: Life Technologies and Expression Analysis (LTEA) Assay for Cytochrome P450 (CYP24A1_1) using HepaRG (AID 2283671; active means hit-call score of the fitted dose curve at least 0.9, where 1 is the maximum; inactive means score below 0.9). To be noted: mRNA level, 48 h; actives raise or lower the signal. The gist of the method:
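Differentiated human HepaRG cells were exposed in duplicate for 48 h in serum-free induction medium to eight concentrations (top 100 uM, half-log steps, 0.5% DMSO). CYP24A1 mRNA was quantified by TaqMan qRT-PCR, normalized to ACTB, GAPDH and POLR2A, and fitted bidirectionally versus DMSO.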

Read-out in test [14]: Cytochrome P450 2B6 (Homo sapiens) (UniProt P20813)
Briefly: CLD_CYP2B6_6hr: CellzDirect (CLD) Gene Expression Assay for xenobiotic metabolism (CYP2B6) at 6 hours (AID 2283677).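 Further: actives raise CYP2B6 transcript above DMSO baseline so AC50 marks an inducer.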 The gist of the method: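 CYP2B6 transcript levels, read by chemiluminescent qNPA, were fitted for increase versus DMSO baseline; cultured human liver hepatocytes from two donor preparations were harvested 6 h after exposure to test chemicals at multiple concentrations.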

Read-out in test [15]: Cytochrome P450 3A4 (Homo sapiens) (UniProt P08684)
Briefly: CLD_CYP3A4_6hr: CellzDirect (CLD) Gene Expression Assay for xenobiotic metabolism (CYP3A4) at 6 hours (AID 2283680). The gist of the method:
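CYP3A4 mRNA induction, 6 h after dosing of cultured primary human hepatocytes from two donors, read by quantitative nuclease protection (qNPA, chemiluminescence). Vehicle 0.2% DMSO as baseline; morphology-based cytotoxicity annotated yes/no.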

The test system of test [16] is Thyroperoxidase (TPO), gene 54314. Description: CCTE_Simmons_AUR_rTPO: CCTE's Amplex UltraRed Assay for Thyroperoxidase (TPO) Inhibition, Simmons Lab (AID 2283662).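 Further: potency for loss of signal meaning inhibition of peroxidase activity.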 An outline of the steps:
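Rat thyroid microsomal TPO + 25 uM AUR in 200 mM K phosphate; cpd 5 nM–87.5 uM [final], 8 conc, 0.5% DMSO; 300 uM H2O2 starts rxn; 37C dark 30 min; endpoint FI 544/590 nm; n=3.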

Read-out in test [17]: xenobiotic metabolism (CYP1A2), CYP1A2 (gene 1544)
Briefly: CLD_CYP1A2_6hr: CellzDirect (CLD) Gene Expression Assay for xenobiotic metabolism (CYP1A2) at 6 hours (AID 2283663). The gist of the method:
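mRNA levels quantified by quantitative nuclease protection assay with chemiluminescence, 6 h after dosing human primary hepatocyte cultures (two donors) across several concentrations, vehicle 0.2% DMSO. Induction fitted upward versus DMSO; phase-contrast cytotoxicity annotated.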

Broad substrate specificity ATP-binding cassette transporter ABCG2 (Homo sapiens), sequence (Q9UNQ0 whole entry, looked up): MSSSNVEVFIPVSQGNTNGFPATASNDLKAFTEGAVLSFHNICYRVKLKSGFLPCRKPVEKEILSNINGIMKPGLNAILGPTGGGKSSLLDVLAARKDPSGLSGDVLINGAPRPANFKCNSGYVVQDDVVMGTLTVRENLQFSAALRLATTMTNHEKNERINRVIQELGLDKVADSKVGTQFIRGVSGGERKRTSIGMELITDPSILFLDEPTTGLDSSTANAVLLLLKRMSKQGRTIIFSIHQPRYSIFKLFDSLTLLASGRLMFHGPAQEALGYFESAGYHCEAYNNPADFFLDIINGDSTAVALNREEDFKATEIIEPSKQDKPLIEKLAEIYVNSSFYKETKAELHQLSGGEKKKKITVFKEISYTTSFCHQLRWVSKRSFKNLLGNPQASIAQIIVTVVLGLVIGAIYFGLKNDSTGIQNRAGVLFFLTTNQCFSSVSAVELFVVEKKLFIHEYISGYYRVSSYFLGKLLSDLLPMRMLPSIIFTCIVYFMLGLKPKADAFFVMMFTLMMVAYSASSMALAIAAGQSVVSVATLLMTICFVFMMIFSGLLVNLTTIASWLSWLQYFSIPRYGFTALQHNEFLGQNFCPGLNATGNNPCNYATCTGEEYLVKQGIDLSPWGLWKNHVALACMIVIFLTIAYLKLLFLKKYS
Glyceraldehyde-3-phosphate dehydrogenase (Homo sapiens), sequence (P04406 whole entry, looked up): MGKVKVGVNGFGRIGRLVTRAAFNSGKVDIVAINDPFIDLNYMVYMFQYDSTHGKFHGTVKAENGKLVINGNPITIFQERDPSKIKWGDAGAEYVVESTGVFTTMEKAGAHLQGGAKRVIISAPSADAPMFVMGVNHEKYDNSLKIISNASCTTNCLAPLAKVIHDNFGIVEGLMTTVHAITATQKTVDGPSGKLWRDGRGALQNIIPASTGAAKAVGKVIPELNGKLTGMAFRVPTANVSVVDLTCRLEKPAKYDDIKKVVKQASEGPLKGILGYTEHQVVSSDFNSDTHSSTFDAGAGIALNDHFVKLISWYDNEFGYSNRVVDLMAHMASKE
Cytochrome P450 3A4 (Homo sapiens), sequence (P08684 whole entry, looked up): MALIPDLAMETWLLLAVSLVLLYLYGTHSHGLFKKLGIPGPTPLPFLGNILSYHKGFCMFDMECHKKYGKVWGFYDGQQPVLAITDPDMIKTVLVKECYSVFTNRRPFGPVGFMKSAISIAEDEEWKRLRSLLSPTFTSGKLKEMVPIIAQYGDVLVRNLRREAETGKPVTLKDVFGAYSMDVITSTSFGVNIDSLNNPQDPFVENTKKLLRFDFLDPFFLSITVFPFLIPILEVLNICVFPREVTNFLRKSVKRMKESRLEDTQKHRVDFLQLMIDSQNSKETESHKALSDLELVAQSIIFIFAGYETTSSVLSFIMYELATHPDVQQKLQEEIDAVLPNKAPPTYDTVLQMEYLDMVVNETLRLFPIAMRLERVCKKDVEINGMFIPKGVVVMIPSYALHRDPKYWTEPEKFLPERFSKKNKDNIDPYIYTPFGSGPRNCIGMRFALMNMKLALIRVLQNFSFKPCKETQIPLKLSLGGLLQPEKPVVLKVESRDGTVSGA

As for `COP(=O)(OC)O/C(C)=C/C(=O)N(C)C`, the result in [1], in test [2], in test [3], in test [4], in test [5] and in test [6] was inactive. Moreover, the result in test [7] and in test [8] was inactive.

What is called AC50 is the concentration giving half of the maximal activity seen. For the compound `CCOc1cc(C(C)(C)C)ccc1C1COC(c2c(F)cccc2F)=N1` (stereo not drawn), the result in test [1], in test [2], in test [3], in test [4], in [6] and in test [8] was inactive. Besides, the compound was classed as inactive in test [9]. The AC50 in [7] is 1.9 µM (active).

Regarding `CC(C)NC(=O)N1CC(=O)N(c2cc(Cl)cc(Cl)c2)C1=O`, the compound was called inactive in test [1], in test [2], in [4], in test [6] and in test [8]. For the same compound, the values for the AC50 in test [3], in [10] and in test [7] were 8.11 µM (active), 20 µM (active) and 74.4 µM (active), respectively.

For the compound `CC(C)Oc1cccc(NC(=O)c2ccccc2C(F)(F)F)c1`, the AC50 in [11] is 74 µM (active); in test [3] it was 3 µM (active); in test [14], 3.68 µM (active); in [7] it was 15.9 µM (active). Further, the call in test [12], in test [1], in test [4], in test [13], in test [6] and in test [15] was inactive. Further, the result in test [8] was inactive.

For `CCCCC(O)(Cn1cncn1)c1ccc(Cl)cc1Cl` (stereo not drawn), the compound was classed as inactive in [1], in test [2], in test [4] and in test [6]. Besides, the AC50 is 0.532 µM (active) in test [3] and 36.5 µM (active) in test [7].

With `O=c1n(Cl)c(=O)n(Cl)c(=O)n1Cl`, the result in [2], in test [4], in test [6], in test [7], in test [8] and in test [9] was inactive. Besides, the AC50 in [3] is 11.3 µM (active); in [16], 22.5 µM (active).

As to `O=C(Nc1ccccc1-c1ccc(Cl)cc1)c1cccnc1Cl`, the compound was classed as inactive in test [1], in test [4], in test [6] and in [9]. Moreover, the AC50 in test [3] was 2.46 µM (active); in [10], 5.36 µM (active); in [7] it was 3.12 µM (active).

In the case of `O=P(O)(O)CCCl`, the outcome in [3], in test [4], in test [6], in test [7] and in [8] was inactive. For the same compound, the AC50 in test [16] is 18.2 µM (active).

For `CO/N=C(/C1=NOCCO1)c1ccccc1Oc1ncnc(Oc2ccccc2Cl)c1F`, the compound was called inactive in test [1], in [2], in [4], in test [10] and in [8]. In addition, in test [7], the AC50 was 0.182 µM (active).

With `COC(=O)NC(=S)Nc1ccccc1NC(=S)NC(=O)OC`, the AC50 was 5.11 µM (active) in test [3], 22.2 µM (active) in test [16] and 0.486 µM (active) in test [7]. The outcome in [17], in [4], in test [6] and in [9] was inactive.

For `CNC(=O)N(C)c1nnc(C(C)(C)C)s1`, the compound was classed as inactive in [1], in test [17], in test [4], in test [7] and in [15]. The AC50 in test [3] is 0.00579 µM (active).

With `CSC(=O)c1c(C(F)F)nc(C(F)(F)F)c(C(=O)SC)c1CC(C)C`, the figures for the AC50 in [3] and in [7] were 5.31 µM (active) and 9.65 µM (active), respectively. Further, the call in test [4], in [5], in test [6], in [8] and in [9] was inactive.

(Values after PubChem BioAssay (EPA / NIEHS).)
